# The list is not random: actives were taken first. Their share in the collection is about 8.3%.
# HCMV inh – inhibitors of human cytomegalovirus; HFF cells, HCMV-luciferase reporter, 72 h; active compounds read low; activity change, negative = inhibition, % at 57.5 µM; actives 4.5% (n = 410,000); in the data active = activity change below about -60%; inconclusive = no clear call, values can overlap the other calls; inactive = above about -39%
#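 Two-dose cell screen: HFF monolayers treated with compounds and infected with luciferase-expressing HCMV at 1 PFU/cell, 72 h at 37C, then lysed for luciferase measurement.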
# FMDV antiviral – antivirals against foot and mouth disease virus. FMDV antiviral cell-based qHTS. Potency, µM (titrated, usually from 57.9 µM), actives largely listed as inhibitors. actives 1.2% (n = 410,000). AID 1159524; calls by dose curve; tested in HEK293T cells; also: read-out not given here; nearly all actives have a fitted effect of over 45% in size
# LASV entry inh – Lassa virus entry inhibition. Lassa virus pseudotype entry inhibition, cell reporter. Potency, µM (highest dose often 37.9 µM), hits mostly inhibitors. actives 1.2% (n = 300,000); calls by dose curve; tested in HEK293 cells; also: nearly all actives have a fitted effect of over 50% in size
# HCV inhibitor – inhibitors of hepatitis C virus infection | actives 3.4% (n = 340,000) | Huh7.5.1 HCVcc-Cre infection, luciferase reporter, 44 h | AID 651820 | Potency, µM (top dose mostly 41.8 µM), actives largely listed as inhibitors
#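 Compounds are dispensed onto cells plated 4 h earlier at 1,000 per well, with HCVcc-Cre virus (about 0.5 moi) added next. Following 44 h of culture, luminescent signal is measured for 15 sec after 15 min with substrate at room temperature.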
# FBPA Giardia inh – blocks Giardia fructose-bisphosphate aldolase activity | A8B2U2 | purified Giardia FBPA | Potency, µM (series often up to 59.6 µM), usual class: inhibitors | actives 0.71% (n = 290,000); also: nearly all actives have a fitted effect of over 55% in size
# Target sequence (A8B2U2 whole entry, looked up): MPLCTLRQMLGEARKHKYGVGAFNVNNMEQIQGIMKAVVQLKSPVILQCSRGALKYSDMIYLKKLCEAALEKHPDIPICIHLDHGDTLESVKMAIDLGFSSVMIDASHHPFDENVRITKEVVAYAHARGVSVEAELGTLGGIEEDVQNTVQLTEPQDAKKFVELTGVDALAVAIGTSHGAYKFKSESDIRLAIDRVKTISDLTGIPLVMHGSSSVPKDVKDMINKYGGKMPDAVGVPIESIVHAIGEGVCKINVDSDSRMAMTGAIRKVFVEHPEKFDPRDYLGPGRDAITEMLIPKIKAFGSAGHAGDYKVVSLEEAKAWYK
#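 Giardia FBPA (40 nM reagent) was preincubated 10 min at RT with compound (up to 57.5 uM final), then substrate plus GAPDH/TPI/NAD/arsenate coupling system with diaphorase/resazurin was added; resorufin fluorescence (525/598 nm) was read after 20 min.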
# Marburg entry inh – inhibitors of Marburg virus binding or cell entry. Marburg virus pseudotyped entry inhibition, cell reporter. Potency, µM (top dose mostly 37.8 µM), hits mostly inhibitors. actives 1.8% (n = 300,000). AID 540276; calls by dose curve; tested in HEK293 cells
# Numbers stand for hits; . = inactive; ? = inconclusive; / = no result given. Unless noted, calls follow the shape of the dose curve; as a rule, active = well fitted curve in the direction sought with a large enough effect; inconclusive = small, poorly fitted or top-dose-only effect, or another doubt; inactive = no such curve, though single readings can be large; an effect the other way counts as inactive or inconclusive.
SMILES,HCMV inh,FMDV antiviral,LASV entry inh,HCV inhibitor,FBPA Giardia inh,Marburg entry inh
Cc1ccc(CNC(=O)CN2C(=O)COc3ccc(S(=O)(=O)Nc4ccccc4)cc32)cc1,.,.,.,/,/,/
CN1CCN(c2ccc(Nc3nccc4[nH]c(-c5cccnc5)cc34)cc2)CC1,.,/,/,/,/,/
COc1ccccc1NC(=O)c1ccc2c(c1)OCO2,.,.,?,.,.,.
CCOC(=O)Cn1nc(/C=C/c2ccc(OC)cc2)ccc1=O,-105.6,.,.,.,/,.
O=C(NCc1ccc(F)c(F)c1)c1cnc(N2CCN(Cc3ccccc3)C2=O)s1,.,/,/,/,/,/
COc1ccccc1OCC(=O)Nc1ccc(S(=O)(=O)N2CCCCCC2)cc1,.,/,.,1.58µM,.,?
CCN1CCN(c2cc(C)c3cc(NC(=O)c4cccnc4Cl)ccc3n2)CC1,.,.,.,?,.,?
CC(=O)c1c(O)cc(O)cc1CC(=O)O,.,.,/,0.891µM,.,/
C=CCN(c1ccccc1OC)S(=O)(=O)c1cccc(C(=O)OCC(=O)N2CCOCC2)c1,.,.,/,.,/,/
Cc1cc2cc(C)c3nnc(SCC(=O)NCc4ccco4)n3c2cc1C,-79,/,.,.,.,?
Brc1ccc2ncnc(NCc3ccccc3)c2c1,-96,?,?,10µM,.,?
CN1CCN(CCCNC(=O)c2ccc(/C=C3\Sc4ccccc4N(Cc4ccc(F)cc4)C3=O)cc2)CC1,-67.4,.,/,?,.,/
Cc1[nH]c2ccccc2c1N=Nc1ccccc1F,.,.,.,10µM,.,?
COc1ccc(CCNC(=O)CCCCCN2C(=O)c3ccccc3C2=O)cc1,.,.,.,.,.,.
C=CCN(CC=C)C(=O)c1ccc2nc(Cc3ccc(OC)c(OC)c3)oc2c1,-62.0,.,?,11.2µM,.,?
COc1cc(NC(=O)CN2c3ccccc3S(=O)(=O)c3ccccc32)cc(OC)c1,.,.,.,/,/,/
COc1cccc(-n2ccn(CC(=O)Nc3ccccc3F)c(=O)c2=O)c1,.,?,.,/,/,/
CCCSc1ccc2nc(-c3ccccc3)cn2c1,-64,2.2µM,2.2µM,?,.,?
CCn1c(CSc2nnc(-c3ccc4c(c3)OCO4)o2)nc2cc(S(=O)(=O)N(C)C)ccc21,-82.4,?,.,?,.,.
CCC(C)(C)C1CCC2(CC1)NC(=O)N(CC(=O)N(C)Cc1ccc3c(c1)OCCO3)C2=O (stereo unspecified),?,?,/,13µM,/,/
CN(C)CC(CCC(CN(C)C)C(=O)c1ccccc1)C(=O)c1ccccc1 (stereo unspecified),/,28µM,.,?,.,13µM
C[C@]12CCC(=O)C=C1CC[C@@H]1[C@@H]2CC[C@@]2(C)[C@H]1CC[C@]2(C)O,.,?,/,?,.,/
COc1cc(C2C(C#N)=C(N)Oc3cc(O)ccc32)cc2c1OCO2 (stereo unspecified),.,.,.,.,.,?
CCN(CC)S(=O)(=O)c1cc(C(=O)Nc2ccc(Cl)cn2)ccc1C,.,.,?,15.8µM,.,?
O=C(C1CC1)N1CCc2cc(Br)cc(S(=O)(=O)N3CCN(c4cccc(C(F)(F)F)c4)CC3)c21,.,.,.,/,/,.
SMILES,HCMV inh,FMDV antiviral,LASV entry inh,HCV inhibitor,FBPA Giardia inh,Marburg entry inh
O=S(=O)(Nc1ccc2c(c1)nc1n2CCN(Cc2ccccc2)C1)c1ccccc1,-96,?,.,5.6µM,.,.
CCOc1ccccc1NC(=O)CCCc1nc2ccccc2c(=O)[nH]1,-87,.,.,.,?,.
CCN(CC)S(=O)(=O)c1cccc(-c2nnc(SCCOc3ccccc3C)o2)c1,?,.,.,12.6µM,.,?
CC(=O)Oc1ccc(C(=O)Nc2cccc(C(=O)NC(C)(C)C)c2)cc1,.,.,.,13µM,.,.
C[C@@H]1CC2=CCCC2[C@]2(O1)C(=O)N(Cc1ccc(Br)cc1)c1cccc(Br)c12 (stereo partly specified),/,/,?,/,/,.
CCOC(=O)c1cnc2ccccc2c1NCc1ccco1,?,.,/,?,.,/
Cc1cc(C)cc(-n2c(C)cc(/C=N/NC(=O)c3cccc([N+](=O)[O-])c3C)c2C)c1,.,?,?,4µM,.,?
c1ccc2nc(-c3ccc4c(c3)OCO4)ccc2c1,.,.,/,.,.,/
C[C@@H](C[N+](C)(C)C)OC(N)=O,/,/,/,/,.,.
CN(c1ccccc1)S(=O)(=O)c1cccc(C(=O)Nc2ccc(N3CCOCC3)cc2)c1,.,?,.,10µM,/,?

# Screening results deposited in PubChem BioAssay by National Center for Advancing Translational Sciences (NCATS).
